A selection: hits, their analogues and other compounds. The true share with any hit is near 11%.
BAZ2B block: inhibitors of human BAZ2B bromodomain | AlphaScreen BAZ2B-H3K14Ac peptide displacement | Potency, µM (top dose mostly 114 µM), hits mostly inhibitors | actives 4.4% (n = 360,000); further: nearly all actives have a fitted effect of over 60% in size
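AlphaScreen displacement of biotin-H3(5-23)K14Ac peptide (50 nM final) from BAZ2B (50 nM final) in PBS pH 7.4, 0.01% Tween-20; complex preformed 30 min RT, then compounds (top 110 uM) 30 min RT, beads 20 min dark.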
HP1b binding inh: inhibitors of HP1-beta chromodomain binding to methylated histone tails. P83916. AID 540317. Potency, µM (titrated, usually from 114 µM), actives largely listed as inhibitors. actives 0.56% (n = 390,000). AlphaScreen HP1-beta / biotin-H3K9me3 peptide binding; further: nearly all actives have a fitted effect of over 70% in size
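AlphaScreen: HP1-beta (50 nM) preformed 30 min with biotin-H3(1-18)K9me3 peptide (50 nM) in PBS pH 7.4, 0.01% Tween-20. Compound added for 30 min at RT, then streptavidin donor/nickel chelate acceptor beads (10 ug/mL) for 30 min.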
L3MBTL1 block: blocks human L3MBTL1. Q9Y468. AlphaScreen L3MBTL1–H3K9me1 peptide binding. Potency, µM (doses to about 57.1 µM), actives largely listed as inhibitors. actives 0.66% (n = 230,000). AID 485360; further: nearly all actives have a fitted effect of over 60% in size
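AlphaScreen assay: L3MBTL1 (50 nM final) was preincubated 30 min at room temperature with biotinylated H3(1-15)K9me1 peptide (75 nM final), then 30 min with library compounds; streptavidin donor and nickel chelate acceptor beads (10 ug/mL final) added, 30 min dark.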
G9a inh: blocks human histone lysine methyltransferase G9a; G9a H3K9 monomethylation, AlphaScreen, 2 h; actives 8.8% (n = 350,000); Potency, µM (doses to about 102 µM), usual class: inhibitors; Q96KQ7; further: nearly all actives have a fitted effect of over 75% in size
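Quantitative HTS format: methyltransferase activity on a biotin-tagged H3K9 peptide is measured by AlphaScreen, using a rabbit anti-monomethyl-H3K9 antibody with streptavidin donor and anti-IgG acceptor beads. Final levels are 20 nM enzyme, 500 nM peptide, 20 uM SAM; 2 h RT.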
JMJD2A Tudor: inhibitors of human JMJD2A Tudor domain; O75164; AlphaScreen JMJD2A-Tudor / H3K4me3 peptide binding; Potency, µM (doses to about 114 µM), actives largely listed as inhibitors; actives 4.4% (n = 390,000); AID 504339; further: nearly all actives have a fitted effect of over 50% in size
Target sequence (O75164 whole entry, looked up, the tested form may be a part): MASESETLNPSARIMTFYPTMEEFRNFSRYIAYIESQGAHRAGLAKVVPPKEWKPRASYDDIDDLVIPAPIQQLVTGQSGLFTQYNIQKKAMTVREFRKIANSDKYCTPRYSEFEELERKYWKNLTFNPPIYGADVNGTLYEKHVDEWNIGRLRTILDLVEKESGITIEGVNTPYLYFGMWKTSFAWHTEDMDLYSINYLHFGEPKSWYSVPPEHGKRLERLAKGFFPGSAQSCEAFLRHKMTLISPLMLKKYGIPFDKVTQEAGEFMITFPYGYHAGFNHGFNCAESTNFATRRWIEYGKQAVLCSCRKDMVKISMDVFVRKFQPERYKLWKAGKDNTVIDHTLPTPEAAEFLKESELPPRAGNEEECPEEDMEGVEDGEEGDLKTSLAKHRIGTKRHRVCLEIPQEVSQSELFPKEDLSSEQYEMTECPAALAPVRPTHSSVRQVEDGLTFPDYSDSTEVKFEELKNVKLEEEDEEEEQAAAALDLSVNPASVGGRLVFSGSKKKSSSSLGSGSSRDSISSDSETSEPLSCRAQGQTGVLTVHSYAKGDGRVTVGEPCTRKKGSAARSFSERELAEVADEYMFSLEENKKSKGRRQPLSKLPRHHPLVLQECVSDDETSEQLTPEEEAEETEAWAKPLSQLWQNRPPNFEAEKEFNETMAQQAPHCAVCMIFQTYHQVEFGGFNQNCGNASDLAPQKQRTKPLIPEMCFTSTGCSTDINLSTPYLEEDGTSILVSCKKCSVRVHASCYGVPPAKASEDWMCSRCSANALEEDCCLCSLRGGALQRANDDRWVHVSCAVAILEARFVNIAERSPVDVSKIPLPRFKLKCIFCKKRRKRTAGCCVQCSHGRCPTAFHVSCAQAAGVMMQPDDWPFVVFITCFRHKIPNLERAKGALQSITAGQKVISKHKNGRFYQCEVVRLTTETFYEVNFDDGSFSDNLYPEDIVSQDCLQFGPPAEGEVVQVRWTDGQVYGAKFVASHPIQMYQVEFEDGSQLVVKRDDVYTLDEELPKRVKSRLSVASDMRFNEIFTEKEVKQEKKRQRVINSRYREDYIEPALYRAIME
Numbers stand for hits; n = inactive; u = inconclusive; x = no result given; [ ] = remark or other dose. The call rests on the fitted dose curve; in most records, active means well fitted inhibition curve with a large enough effect; inconclusive means small, poorly fitted or top-dose-only effect; inactive means no such curve, though single readings can be large or run the other way.

SMILES	BAZ2B block	HP1b binding inh	L3MBTL1 block	G9a inh	JMJD2A Tudor
COc1cc(C[C@@H](C)[C@@H](C)Cc2ccc(O)c(OC)c2)ccc1O	x	n	n	x	u
COC(=O)c1ccc(NC(=O)CC2C(=O)N(c3ccc(Cl)cc3)C(=O)N2Cc2ccco2)cc1 (centres undefined)	u	n	x	u	n
CCCCOC(=O)Nc1ccc(N2CCOCC2)cc1	n	n	n	7.08µM	n
O=C(O)C1CC=CCC1C(=O)NNc1ccccc1 (centres undefined)	n	n	x	14µM	n
NC(=O)CC(NC(=O)c1ccc(Br)cc1)c1ccc(N2CCCCCC2)c([N+](=O)[O-])c1 (centres undefined)	u	n	n	45µM	u
CCOc1ccccc1NS(=O)(=O)c1ccc(OC)c(OC)c1	n	n	n	n	n
CCOc1ccc(NC(=O)CSc2nccn2C2CCCC2)cc1	n	n	x	n	n
OCCn1c(-c2ccc(F)cc2)csc1=Nc1ccccc1	25.1µM	u	n	20µM	u
COc1ccc2nc(N=Nc3ccc(N(C)C)cc3)sc2c1	u	n	u	22µM	u
Clc1ccc(C(CCN2CCCC2)Cc2ccccc2)cc1 (centres undefined)	50.1µM	u	x	10µM	3.98µM
COc1cccc(CNc2ccc(C(=O)O)cc2)c1OCc1ccccc1	n	n	n	x	n
CCOC(=O)c1[nH]c2ccccc2c1NC(=O)NC(C)C	n	n	n	n[12.7 µM]	n
COc1ccc(NC(=S)NCCCCCC(=O)C[N+](=O)[O-])cc1	u	u	x	22.4µM	n
O=C(O)CC/C(=N\Nc1ccc([N+](=O)[O-])cc1S(=O)(=O)N1CCOCC1)c1cccs1	n	n	n	35µM	n
CC(C)Cn1c(-c2nn(C)cc2Cl)n[nH]c1=S	n	n	n	10µM	8.91µM
Cc1cccc(Nc2nc(-c3ccc(F)cc3)cs2)n1	n	n	n	n	n
COc1ccc(S(=O)(=O)NNC(=O)Cc2csc(C)n2)cc1[N+](=O)[O-]	79.4µM	n	u	u	u
Cc1c(NC(=S)NC(=O)c2cccc([N+](=O)[O-])c2)c(=O)n(-c2ccccc2)n1C	n	n	x	45µM	n
CCOC(=O)CCNC(C(=O)OCC)c1ccccc1 (centres undefined)	u	u	x	u	35µM
O=C(CSc1nc2ccc(Cl)cc2[nH]1)NCCc1ccccc1	n	n	n	79.4µM	n
C=CCOc1c(CNc2ccc3[nH]c(=O)[nH]c3c2)cccc1OC	n	u	n	x	44.7µM
O=C(NCCc1csc(-c2cccnc2)n1)c1ccc(Br)o1	n	n	n	20µM	n
Cc1ccc(C)c(N2CCN(C(=O)CN3C(=O)COc4ccc(S(=O)(=O)N5CCOCC5)cc43)CC2)c1	n	n	x	n	n
CC(=O)c1cccc(NC(=O)c2sc(-n3nc(C)c(Cc4ccc5c(c4)OCO5)c3C)nc2C)c1	n	n	x	n	n
NC(=O)N/N=C/c1coc2ccc3ccccc3c2c1=O	n	n	n	n	n
SMILES	BAZ2B block	HP1b binding inh	L3MBTL1 block	G9a inh	JMJD2A Tudor
CC1CCCN(CCOCCOc2ccc(Br)cc2Cl)C1 (centres undefined)	u	u	n	10µM	2.8µM
COc1ccc(CC(=O)Nc2nc(-c3ccncc3)cs2)cc1	n	n	n	39.8µM	n
Cc1c(NC(=O)Nc2c(Cl)cccc2Cl)c(=O)n(-c2ccccc2)n1C	n	n	n	n	n
Cc1cc2c(s1)c1cnn(Cc3cc(F)cc(F)c3)c(=O)c1n2C	x	x	x	x	n
CC1CN(c2c(F)c(N)c3c(=O)c(C(=O)O)cn(C4CC4)c3c2F)CC(C)N1 (centres undefined)	x	x	x	n	x
O=C(Nc1ccc(S(=O)(=O)Nc2ncccn2)cc1)c1cc(=O)c2ccccc2o1	n	n	x	n	n
Cc1cc(=O)n(Cc2cccc(Cl)c2)c2c1c(C)nn2C	n	n	x	n	n
OC(c1nc2ccccc2[nH]1)C(O)c1nc2ccccc2[nH]1 (centres undefined)	n	n	n[2.29 µM]	n[0.501 µM]	n
CCOC(=O)c1cc(C#N)c(SCC(=O)O)[nH]c1=O	u	n	n	u	32µM
CCCCCOC(=O)C1=C(C)NC(=O)NC1c1ccc2c(c1)OCO2 (centres undefined)	n	n	n	n	n
Cc1cccc(-n2c(C)cc(C(=S)N3CCOCC3)c2C)c1C	n	u	n	u	u
Cc1cc(CN(C)Cc2ccc(OCC(O)CN(C)Cc3ccccc3)cc2)on1 (centres undefined)	n	n	n	n	n
CCOC(=O)C1CCN(S(=O)(=O)c2ccc(Cl)cc2)CC1	n	n	x	n	n
